# The supplement of paper PMC8728848
# This excerpt belongs to a sample that is enriched for the strongest signals.
# Tests used:
# Test in all cases: glycan array binding signal (z-score within array); higher = stronger binding
# Conditions in all cases: glycan notation: IUPAC condensed, linker removed
# [1] = biological target: Fuc(a1-2)Gal(b1-3)GalNAc
# Procedure, shortened: (§1)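 The binding signal is a Z-score computed within each array. Data were drawn from 3228 arrays in the Consortium for Functional Glycomics database, restricted to those with a known protein sequence. Scores were averaged over arrays of the same protein sequence at different concentrations or buffers, and over linkers, and negative values can be taken as non-binding.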
# [2] = biological target: Fuc(a1-2)[Gal(a1-3)]Gal(b1-4)Glc
# Procedure, shortened: as §1
# [3] = biological target: Fuc(a1-2)[GalNAc(a1-3)]Gal
# Procedure, shortened: as §1
# [4] = biological target: Fuc(a1-2)[GalNAc(b1-3)]Gal
# Procedure, shortened: as §1
# [5] = biological target: Fuc(a1-3)GlcNAc
# Procedure, shortened: as §1
# [6] = biological target: Gal(a1-2)Gal
# Procedure, shortened: as §1
# [7] = biological target: Gal(b1-3)[Fuc(a1-4)]GlcNAc(b1-3)Gal(b1-4)GlcNAc
# Procedure, shortened: as §1
# [8] = biological target: Gal(b1-4)GlcNAc
# Procedure, shortened: as §1
# [9] = biological target: Gal(b1-4)GlcNAc(b1-3)Gal(b1-4)Glc
# Procedure, shortened: as §1
# [10] = biological target: Gal(b1-4)GlcNAc(b1-3)Gal(b1-4)GlcNAc
# Procedure, shortened: as §1
# [11] = biological target: Gal4S6S(b1-4)GlcNAc
# Procedure, shortened: as §1
# [12] = biological target: Gal6S(b1-4)Glc
# Procedure, shortened: as §1
# [13] = biological target: Gal6S(b1-4)GlcNAc
# Procedure, shortened: as §1
# [14] = biological target: GlcNAc(b1-3)Gal(b1-4)Glc
# Procedure, shortened: as §1
# [15] = biological target: Man(a1-2)Man(a1-3)[Man(a1-2)Man(a1-6)]Man
# Procedure, shortened: as §1
# [16] = biological target: Man(a1-2)Man(a1-3)[Man(a1-2)Man(a1-6)]Man(a1-6)[Man(a1-2)Man(a1-2)Man(a1-3)]Man(b1-4)GlcNAc(b1-4)GlcNAc
# Procedure, shortened: as §1
# [17] = biological target: Neu5Ac(a2-3)Gal(b1-3)[Neu5Ac(a2-6)]GalNAc
# Procedure, shortened: as §1
# [18] = biological target: Neu5Ac(a2-3)Gal(b1-4)GlcNAc(b1-2)Man(a1-3)[Neu5Ac(a2-3)Gal(b1-4)GlcNAc(b1-2)Man(a1-6)]Man(b1-4)GlcNAc(b1-4)GlcNAc
# Procedure, shortened: as §1
# [19] = biological target: Neu5Ac(a2-3)Gal(b1-4)GlcNAc(b1-3)Gal(b1-4)GlcNAc(b1-3)Gal(b1-4)GlcNAc
# Procedure, shortened: as §1
# [20] = biological target: Neu5Ac(a2-3)Gal(b1-4)[Fuc(a1-3)]GlcNAc
# Procedure, shortened: as §1
# [21] = biological target: Neu5Ac(a2-3)Gal(b1-4)[Fuc(a1-3)]GlcNAc(b1-3)Gal(b1-4)GlcNAc
# Procedure, shortened: as §1
# [22] = biological target: Neu5Ac(a2-3)Gal(b1-4)[Fuc(a1-3)]GlcNAc(b1-3)Gal(b1-4)[Fuc(a1-3)]GlcNAc(b1-3)Gal(b1-4)[Fuc(a1-3)]GlcNAc
# Procedure, shortened: as §1
# [23] = biological target: Neu5Ac(a2-3)Gal6S(b1-4)GlcNAc
# Procedure, shortened: as §1
# [24] = biological target: Neu5Ac(a2-3)GalNAc
# Procedure, shortened: as §1
# [25] = biological target: Neu5Ac(a2-6)Gal(b1-4)GlcNAc(b1-3)Gal(b1-4)[Fuc(a1-3)]GlcNAc(b1-3)Gal(b1-4)[Fuc(a1-3)]GlcNAc
# Procedure, shortened: as §1
# [26] = biological target: Neu5Ac(a2-6)Gal(b1-4)GlcNAc6S
# Procedure, shortened: as §1
binder,measurement,setting,value
"F4 (Escherichia coli), A0A6L9DDF0 (protein) MKKTLIALALAASAVSGMAHAWTSGDFNGTVDIGGSIDATNYRQKWEWEVGTGLNGFYNALSELTNNDTKLTITVTGNKPILLGRTKEAFVTPTAGGWGGIPQIAFTDYKGAPVELKNPDGETNKGLAYFVLPMKNADGTEAGSVRVNASYAGAVVEKTSDSSAKLFSAYAGEVIRIFNGGLPVNVTQSELQSGVAAADRTALFGSLGKADLVAQFQAVIPGATVTDGTSSEHCTMRLLASAAYALGIADGQTIEATFNQAVTTSTQWSAPLNVAITYY",glycan array binding signal (z-score),[1],-0.145
same,glycan array binding signal (z-score),[2],-0.191
same,glycan array binding signal (z-score),[3],-0.144
same,glycan array binding signal (z-score),[4],-0.33
same,glycan array binding signal (z-score),[5],-0.164
same,glycan array binding signal (z-score),[6],-0.128
same,glycan array binding signal (z-score),[7],-0.232
same,glycan array binding signal (z-score),[8],-0.137
same,glycan array binding signal (z-score),[9],-0.276
same,glycan array binding signal (z-score),[10],-0.397
same,glycan array binding signal (z-score),[11],0.285
same,glycan array binding signal (z-score),[12],-0.213
same,glycan array binding signal (z-score),[13],1.48
same,glycan array binding signal (z-score),[14],8.86
same,glycan array binding signal (z-score),[15],0.052
same,glycan array binding signal (z-score),[16],-0.311
same,glycan array binding signal (z-score),[17],-0.291
same,glycan array binding signal (z-score),[18],-0.209
same,glycan array binding signal (z-score),[19],-0.282
same,glycan array binding signal (z-score),[20],2.09
same,glycan array binding signal (z-score),[21],-0.176
same,glycan array binding signal (z-score),[22],-0.185
same,glycan array binding signal (z-score),[23],-0.21
same,glycan array binding signal (z-score),[24],-0.397
same,glycan array binding signal (z-score),[25],2.24
same,glycan array binding signal (z-score),[26],-0.382
